# Source: publication PMC13494018
# Unmarked numbers belong to inactive results. No rule for the calls is given here.
# Molecular target: VTCN1, Q7Z7D3
# Sequence (Q7Z7D3 whole entry): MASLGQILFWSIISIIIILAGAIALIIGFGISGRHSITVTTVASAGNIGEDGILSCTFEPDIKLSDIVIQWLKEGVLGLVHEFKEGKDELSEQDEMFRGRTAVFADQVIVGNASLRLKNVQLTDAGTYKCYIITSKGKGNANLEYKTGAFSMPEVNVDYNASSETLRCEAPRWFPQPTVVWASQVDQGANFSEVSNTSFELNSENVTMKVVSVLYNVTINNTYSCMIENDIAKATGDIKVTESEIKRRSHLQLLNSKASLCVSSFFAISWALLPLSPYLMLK
row,Binder,binding in a display sort
1,design_603_0b98da89-d791-4423-9b2d-fd1b7292da18_1363_dldesign_0_cycle1_af2pred (protein) EEEERKSRQAYGKALSLIELARHAAKADPKAYPLALKYIEKAKELAEEASEELKKEVLEEAEEAEKEVLELGKK,not found
2,design_603_0b98da89-d791-4423-9b2d-fd1b7292da18_1956_dldesign_0_cycle1_af2pred (protein) VTRAELAALAHEVQEAANEVYFEAKKSKNTEKLQALAREAKALVKQAASADPETALALLKEAQALVDEAKKILEKEKKE,not found
3,design_603_0b98da89-d791-4423-9b2d-fd1b7292da18_1486_dldesign_0_cycle1_af2pred (protein) MSIELLAEAARAAVRIARALGEAEDVETAVAFRDKAIEAAAEDEEMAKKIIAAAKEVEDPATALAAARAALAAVEAFAA,not found
4,design_603_0b98da89-d791-4423-9b2d-fd1b7292da18_2015_dldesign_0_cycle1_af2pred (protein) KETAEELLENARKLAEKAGELVGPELLEVMEKMIEAAKKEDGKKEIEELAKEALELAKKAGVPEAAEYIHQAKADAYAANVFRK,not found
5,design_603_0b98da89-d791-4423-9b2d-fd1b7292da18_1699_dldesign_0_cycle1_af2pred (protein) MTDLEIVEENIKEAREEFARDPRLGLAVARATVSTAKAMSKKSEEGKKALEKAKAFLEELEAEYRARLAAAAAAAAAAE,not found
6,design_603_0b98da89-d791-4423-9b2d-fd1b7292da18_1531_dldesign_0_cycle1_af2pred (protein) SEAKEEAKKALERLKKVRERAKEEAPLLTPEERKELSELLAKAREYLNLALVSKDEKEAKKYVEKGKEYLEKAEKLIEKAKAKA,not found
7,design_603_0b98da89-d791-4423-9b2d-fd1b7292da18_2081_dldesign_0_cycle1_af2pred (protein) AEEAEKKVKELAKKAEEAFRRAREAGAKAVEKDPSVAKRASELVHQAAQYRAEAKAAKDPEEAKEALKKAEKAREELEKLAKA,not found
8,design_603_0b98da89-d791-4423-9b2d-fd1b7292da18_1252_dldesign_0_cycle1_af2pred (protein) AKEVVKKAKAEAKKLGEKAAAAETLEEAKKLVKELRKEAEKQAKEMKKAGAPEKDIKEVLTTAAELGAEALAEVRS,not found
9,design_603_0b98da89-d791-4423-9b2d-fd1b7292da18_1770_dldesign_0_cycle1_af2pred (protein) DLEEVKKKASELLFKAIDLVSSGEKEEEGEKAIEEAKKILLSYGKEHPEYAKEMEEGAKKVESVYESAKKAAK,not found
10,design_603_0b98da89-d791-4423-9b2d-fd1b7292da18_2150_dldesign_0_cycle1_af2pred (protein) HERFKYAASAETIAEQVEETAKIYGDEELKEAAKKIKEAAKEAEKSEDAEEAKKAYEKAKEIRKKARKELKAKKA,not found
11,design_603_0b98da89-d791-4423-9b2d-fd1b7292da18_2026_dldesign_0_cycle1_af2pred (protein) SSMKEEEIKEMEKAAKKAAELLDDEEAAKKLLEAVKLAIEDPKEGTKKLREIAKEIGAKGSEEVKKALEEAVHAALRYRAI,not found
12,design_603_0b98da89-d791-4423-9b2d-fd1b7292da18_1380_dldesign_0_cycle1_af2pred (protein) GEEVAKVLEKNAEIAREGDAEEAIAALKEAAKELNKYHKLQPYAERLEFLAEELKKNKADPEKAAAIAKYGAELLKKAAEVAK,not found
13,design_603_0b98da89-d791-4423-9b2d-fd1b7292da18_1568_dldesign_0_cycle1_af2pred (protein) DEELKKEAKEEIKKAAEKGIAAAKAGNILEAQFYAVEAREIGREYAKKIKNKELAKEVKEYAKKQAEKIRAEAAKVLAA,not found
14,design_603_0b98da89-d791-4423-9b2d-fd1b7292da18_1249_dldesign_0_cycle1_af2pred (protein) AEASKQAAKEIAATVRKLGEKVPEAAPLAEEAAKAVEAAAGEAPEKIAAVAIAALKEIGEKVPEATSLANEARAEARGIAHEAKK,not found
15,design_603_0b98da89-d791-4423-9b2d-fd1b7292da18_1193_dldesign_0_cycle1_af2pred (protein) GEEEKLKELIKKTEELAEGTEKLAKKVSEKYPEFEEELKKAAEEAKKAAEEAKKNPEKAPEQYKKVNEKNFEVQQLRAEGKYKS,not found
16,design_603_0b98da89-d791-4423-9b2d-fd1b7292da18_2177_dldesign_0_cycle1_af2pred (protein) MKALEEAEEFAKKMIEEAKKWGEAEADVAKVLGKSLLEAVEKTLKEKNEEAALAVAKEGKEKAKKIMDRIKEDIERAKKS,not found
17,design_603_0b98da89-d791-4423-9b2d-fd1b7292da18_1818_dldesign_0_cycle1_af2pred (protein) AEEKIKEGEEKAKKFVEKAKELAKEGKYNAALGYVEAAKDVAKEIEKLSEEGKEVGKKIKEEAEKAEKIVKEKEKEKKELEE,not found
18,design_603_0b98da89-d791-4423-9b2d-fd1b7292da18_1535_dldesign_0_cycle1_af2pred (protein) MEEKYLKEAEKLLEEGKKEIERAGKEEGAEAAKEVGKKYLEKLTEVAKKLSPEKEGEVLLKFKKESMKIIKEAEEREK,not found
19,design_603_0b98da89-d791-4423-9b2d-fd1b7292da18_1943_dldesign_0_cycle1_af2pred (protein) PPADELLALADKKAEEVEKKIEEAAEYGKKSGDKEKALKLIDEVLKEAEKEAEELIAKPETRAAGVILRNEAEVMAKNAKEKLLK,not found
